From PubChem BioAssay
TbREL1 inh: TbREL1 inhibition, primary screen | 0.49% of 89,000 active | AID 1117264 | inhibition, % at 9.66 µM | P86926 | TbREL1 RNA ligation, FRET fluorescence;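 active means inhibition above the mean inhibition across all screened compounds plus 3 SD, cut at about 11% in these data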;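 further: 0% = plate median of test wells and 100% = NSC42067 control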
Target sequence (P86926 whole entry, looked up): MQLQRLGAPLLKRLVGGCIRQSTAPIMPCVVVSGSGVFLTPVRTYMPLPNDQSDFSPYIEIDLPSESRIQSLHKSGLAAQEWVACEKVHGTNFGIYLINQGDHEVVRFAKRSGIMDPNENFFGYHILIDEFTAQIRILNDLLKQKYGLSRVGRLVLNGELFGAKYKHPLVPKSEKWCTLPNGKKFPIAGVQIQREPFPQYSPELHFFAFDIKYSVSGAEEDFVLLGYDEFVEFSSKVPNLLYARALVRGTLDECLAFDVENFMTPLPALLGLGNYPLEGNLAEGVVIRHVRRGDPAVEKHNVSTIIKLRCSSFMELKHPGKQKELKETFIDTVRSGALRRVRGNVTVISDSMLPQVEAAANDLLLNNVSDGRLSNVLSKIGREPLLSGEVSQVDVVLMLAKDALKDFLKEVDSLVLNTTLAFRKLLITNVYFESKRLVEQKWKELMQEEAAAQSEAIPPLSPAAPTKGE
TbREL1 confirm: TbREL1 inhibition, confirmation; shares compounds with TbREL1 inh; TbREL1 RNA ligation, FRET fluorescence; inhibition, % at 9.66 µM; 37% of 390 active; AID 1117282;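 active means mean inhibition across replicates above a set limit taken from the earlier primary screen, cut at about 11% in these data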;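 further: 0% = REL1 with substrate and DMSO and 100% = REL1 plus control inhibitor NSC42067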
Numbers without * were called inactive. The full list was thinned out, with hits kept by preference.

SMILES	TbREL1 inh	others
Oc1ccc(Cc2ccccc2)c2cccnc12	-3
Nc1ccc2cc3ccc(N)cc3nc2c1	31*	TbREL1 confirm=-38
CCN1C(=NCc2ccc(OC)cc2)N[C@@H](c2ccccc2)[C@H](C(=O)OC)[C@H]1C	-2
Cc1nc2cc(-c3ccsc3-n3c(C)ccc3C)[nH]n2c(=O)c1Cl	27*	TbREL1 confirm=3
O=C(O)c1cccc(NS(=O)(=O)c2cccc3cccnc23)c1	0
O=C(Nc1nnc(SCc2cccc(F)c2)s1)c1ccco1	14*	TbREL1 confirm=-1
COC(=O)[C@]12C[C@H](CC(=O)N3CCN(C(=O)C4CC4)CC3)C(=O)N(Cc3ccc(Cl)cc3Cl)C1=C[C@H](C(C)C)O[C@@H]2C1CC1	-3
O=C(Nc1nc2ccccc2s1)c1ccc(F)cc1	15*	TbREL1 confirm=7
CC(C)c1csc2nc3n(c(=O)c12)CCCCC3	5
Cc1cnc(NC(=O)c2ccco2)s1	6
COc1cc(N=c2ssnc2Cl)c(OC)cc1Cl	2
CN1CCN(c2ccc(NC(=O)COc3ccccc3Cl)cc2)CC1	0
CC(=O)Nc1ccc(S(=O)(=O)N2CCN(c3ccc(C(C)=O)cc3)CC2)cc1	5
COc1ccc(-c2cc(-c3nnc4sc(-c5cccs5)nn34)[nH]n2)cc1	4
O=C(Nc1ccc(Cl)c(Cl)c1)C1CCCN1S(=O)(=O)c1cccc2cccnc12 (centres undefined)	0
CN1CCCCC(NC(=O)c2ccc(F)c(F)c2)C1=O (centres undefined)	0
C[C@H]1[C@@H](NC(=O)c2cccc(C(F)(F)F)c2)CC[C@@]23CCCN2C(=O)CCC[C@@H]13	-3
O=C(N/N=C/c1cccnc1)c1cccc(NC(=O)c2cccc(Br)c2)c1	12*	TbREL1 confirm=1
Cc1cc(C)n(CC(=O)N/N=C/c2ccc([N+](=O)[O-])s2)n1	2
CC(C)CCOC(=O)C1C2C=CC3(CN(Cc4cccs4)C(=O)C13)O2 (centres undefined)	-6
NC(=NC(=O)/C=C/c1ccccc1Br)N(CC#Cc1ccccc1)CC#Cc1ccccc1	1
CCOc1ccc(-n2c(SCC(=O)Nc3ccc(S(=O)(=O)Nc4nccs4)cc3)nnc2-c2ccccc2)cc1	-4
CCCCC(=O)N1CCC(NS(=O)(=O)c2ccc3c(c2)CCN3C(C)=O)CC1	4
O=C(Nc1nc2c(Br)cccc2s1)c1ccc2c(c1)OCCO2	10
COc1ccc2c(c1)CCCN2C(=O)C1CCCN(S(=O)(=O)c2cccs2)C1 (centres undefined)	-3
SMILES	TbREL1 inh	others
COC(CNC(=O)[C@H](Cc1ccccc1)NC1(C(=O)NC2CCCCC2)CCC1)OC	-3
O=C(c1ccccc1)c1ccc(N2CCOCC2)cc1	1
COCCCNCCCOc1ccc(Cl)cc1Br	11*	TbREL1 confirm=6
Cc1cc(Cl)c(OCCCn2cncn2)c(Br)c1	-1
CCOc1ccc(C=Nn2c(-c3cccc(OC(C)C)c3)n[nH]c2=S)cc1	-5
CC1(Cc2ccccc2OC(F)(F)F)C(=O)Nc2ccc(-c3ccsc3)cc21 (centres undefined)	4
S=c1[nH]nc(-c2n[nH]c3c2CCC3)n1N=Cc1ccc(OCc2ccccc2)cc1	4
Cc1cc(NC(=O)C23CC4CC(CC(C4)C2)C3)n[nH]1	12*	TbREL1 confirm=5
COC(=O)C(Cc1ccc(O)cc1)NC(=O)Cn1cc(C)c(=O)[nH]c1=O (centres undefined)	11*	TbREL1 confirm=3
Cc1ccc(S(=O)(=O)Nc2cc(C(=O)O)ccc2N2CCC(C)CC2)cc1C	9
CC(C)c1ccc(NC(=O)CSc2nnc(-c3ccco3)n2C)cc1	3
COC(=O)C1=C(C)N(Cc2ccccc2)C(=S)NC1c1ccc(Cl)cc1 (centres undefined)	-8
O=Nc1ccc(O)c2ncccc12	10
CC(C)(C)c1ccc(-c2nnc(SCC(=O)Nc3ccccc3-c3ccccc3)n2Cc2ccco2)cc1	4
Clc1ccc(OCCCNCc2ccccc2)c(Br)c1	2
N#Cc1ccc(C(=O)Oc2coc(CSc3ncccn3)cc2=O)cc1	1
Nc1c(C(=O)N/N=C/c2cccnc2)oc2nc(-c3ccco3)cc(-c3ccco3)c12	16*	TbREL1 confirm=4
C[C@H]1[C@@H](NC(=O)/C=C/c2ccccc2)CC[C@@]23CCCN2C(=O)CCC[C@@H]13	-2
CC(C)CN(CC(C)C)C(=O)c1cn(C(C)c2ccccc2)nn1 (centres undefined)	-1
CCOC(=O)[C@]12CCCC3=C1N(CCC3)C(=O)[C@@H](CC(=O)NCc1cccc(C(F)(F)F)c1)C2	2
c1ccc(C[C@H]2CNCCN2CCCCC2CCCCC2)cc1	6
NC(=O)/C(=N\O)c1ccccc1	0
N#C/C(=C/c1ccccc1)C(=O)NCc1ccccc1	2
O=C(c1cc2cc([N+](=O)[O-])ccc2s1)N1CCCCC1	12*	TbREL1 confirm=1
CN1C2=N[C@H](c3ccccc3Br)CC(=O)N2/C(=C\c2ccccc2)[C@@H]1c1ccccc1	-5
SMILES	TbREL1 inh	others
Cc1ccc2nsnc2c1NC(=O)CCl	11*	TbREL1 confirm=4
NC(=O)c1ncn([C@@H]2O[C@H](C(=O)N[C@H](Cc3c[nH]c4ccccc34)C(=O)N3CCN(CC(=O)N4CCCC4)CC3)[C@@H](O)[C@H]2O)n1	-4
CCCCN1CCS(=O)(=O)N(Cc2cn(Cc3ccccc3Br)nn2)C(C(=O)OC)C1 (centres undefined)	-1
CCOC(=O)CNC(=O)CSc1nc2ccccc2c(=O)n1-c1ccc(Cl)cc1	3
COC(=O)C1=C(C)N(Cc2ccc(F)cc2)C(=S)NC1c1ccc(F)cc1 (centres undefined)	-1
CCOC(=O)Cn1c(=NC(=O)c2cccs2)sc2cc(C(=O)OC)ccc21	10
Nc1ccc(Oc2ccc3c(c2)OCO3)cc1	-3
COc1cccc(/C=C/C(=O)OCC(=O)c2ccc3c(c2)NC(=O)CO3)c1OC	0
Brc1ccc(-c2nn3c(-c4ccccc4)nnc3s2)cc1	1
Cc1ccc(S(=O)(=O)N2C(N)=C(C(=O)NCc3ccc(Br)cc3)C(c3ccc(Cl)cc3)C2C(=O)c2ccccc2)cc1 (centres undefined)	-2
COc1cc(NC(=O)c2cnc(N)s2)cc(C(=O)Nc2cccc(C(F)(F)F)c2)c1	32*	TbREL1 confirm=21*
COc1cc(NC(=O)c2csc(N)n2)cc(C(=O)Nc2cccc(C(F)(F)F)c2)c1	-2
O=C(CSc1nnc(-c2ccco2)c(-c2ccco2)n1)c1ccccc1	12*	TbREL1 confirm=13*
C[C@H]1[C@@H](O)CC[C@@]23CCCN2C(=O)CCC[C@@H]13	-4
COc1cccc(C(=O)n2ccc3ccc(-c4ccc5ccn(C(=O)c6cccc(OC)c6)c5c4)cc32)c1	0
CC(C)C[C@H](NC1(C(=O)NCCc2c[nH]c3ccccc23)CCC1)C(=O)NCCCc1ccccc1	-4
